In PubChem BioAssay:

Target: NADPH oxidase 5 (Homo sapiens) (UniProt Q96PH1)
Test: compounds shifting NOX5 Amplex Red fluorescence – cell-based, HEK293-NOX5, NOX inhibitor project, primary screen (AID 1161)
Conditions: HEK293-NOX5, ionomycin, 45 min, higher = more signal

NADPH oxidase 5 (Homo sapiens), sequence (Q96PH1 whole entry, looked up): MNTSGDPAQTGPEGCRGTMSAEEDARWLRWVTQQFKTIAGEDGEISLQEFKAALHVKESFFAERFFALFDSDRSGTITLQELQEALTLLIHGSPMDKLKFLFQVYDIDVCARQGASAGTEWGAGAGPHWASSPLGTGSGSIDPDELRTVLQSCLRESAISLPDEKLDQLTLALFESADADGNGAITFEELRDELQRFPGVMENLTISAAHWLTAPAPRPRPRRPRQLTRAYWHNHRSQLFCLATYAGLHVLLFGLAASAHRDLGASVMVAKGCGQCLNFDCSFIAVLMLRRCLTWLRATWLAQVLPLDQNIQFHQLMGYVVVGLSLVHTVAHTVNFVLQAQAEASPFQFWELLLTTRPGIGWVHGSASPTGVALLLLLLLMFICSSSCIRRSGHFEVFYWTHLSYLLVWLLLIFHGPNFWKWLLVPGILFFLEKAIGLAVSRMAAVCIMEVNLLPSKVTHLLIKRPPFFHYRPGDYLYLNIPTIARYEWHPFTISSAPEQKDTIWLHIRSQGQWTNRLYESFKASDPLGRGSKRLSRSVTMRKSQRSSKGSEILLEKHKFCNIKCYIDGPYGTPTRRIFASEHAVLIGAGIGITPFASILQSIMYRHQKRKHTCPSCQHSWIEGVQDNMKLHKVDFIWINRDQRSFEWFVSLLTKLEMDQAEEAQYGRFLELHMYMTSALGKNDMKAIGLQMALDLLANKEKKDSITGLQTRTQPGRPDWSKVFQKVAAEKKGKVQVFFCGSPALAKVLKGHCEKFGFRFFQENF

Row | SMILES | z-score
1 | CC(c1ccccc1)C(O)C1C=CC2C(=O)N(C)C(=O)C2N1Nc1ccccc1 (stereo not given) | -3.26
2 | Cc1ccc(N2C(=O)c3ccccc3[C@@H](C(=O)NCCCN(C)C)[C@@H]2c2ccc(CO)cc2)nc1 | 0.513
3 | CCCCC(CC)C(O)C1C=CC2C(=O)N(C)C(=O)C2N1Nc1ccccc1 (stereo not given) | -3.2
4 | C=CCNC(=O)[C@@H]1[C@H]2C(=O)O[C@H](c3ccccc3)[C@H](c3ccccc3)N2[C@H](c2ccc(O)cc2)[C@@]12C(=O)N(C(=O)OCCOC)c1ccc(C#CC3=CCCCC3)cc12 | 0.344
5 | NCCCCCCNC(=O)[C@@H]1C[C@@H]2C(=O)N[C@@H](CCCCN)C(=O)N2[C@@H]1c1ccc(O)cc1 | -3.51
6 | Cc1ccc(C(C)CC(O)C2C=CC3C(=O)N(c4ccccc4)C(=O)C3N2Nc2ccccc2)o1 (stereo not given) | -4.91
7 | COCCOC(=O)N1C(=O)[C@@]2(c3cc(C#CC4(O)CCCCCC4)ccc31)[C@H](C(=O)N1CCc3cc(OC)c(OC)cc3C1)[C@H]1C(=O)O[C@H](c3ccccc3)[C@H](c3ccccc3)N1[C@@H]2c1ccc(OCCO)cc1 | 1.74
8 | COC(=O)[C@@]1(Cc2ccc(OC)cc2)[C@H]2c3cc(C(=O)N(C)C)n(Cc4ccc(OC(F)(F)F)cc4)c3C[C@H]2CN1C(=O)c1ccccc1 | -0.499
9 | CCCCCN1CC=CC23O[C@@H]4C=CCCOC(=O)C4[C@H]2C(=O)N(CCCCCCO)[C@@H]3C1=O (stereo not given in full) | 2.08
10 | COCCOC(=O)N1C(=O)[C@@]2(c3cc(C#CC4=CCCCC4)ccc31)[C@H](c1ccccc1OCCO)N1[C@H](c3ccccc3)[C@H](c3ccccc3)OC(=O)[C@H]1[C@@H]2C(=O)N1CCN(c2ncccn2)CC1 | 1.32
11 | NC(=O)[C@@]1(Cc2ccccc2)COC(c2ccc(OCCCO)cc2)=N1 | -2.14
12 | N#Cc1ccc(NN2C(C(O)c3ccc(Br)cc3)C=CC3C(=O)N(c4ccccc4)C(=O)C32)cc1 (stereo not given) | -3.45
13 | CCOC(=O)C[C@H]1[C@H](OC(=O)c2ccccc2-c2ccccc2)[C@@H](NC(=O)c2ccc3ccccc3c2)c2cc(OCCCO)ccc2N1C(=O)c1ccccc1 | 1.53
14 | O=C1NC(=O)C2C1C=CC(C(O)c1ccco1)N2Nc1ccc(Cl)cc1Cl (stereo not given) | -4.22
15 | C=CCOC(=O)[C@@]1(Cc2ccccc2)C[C@H]2CO[C@H](c3ccc(OC)cc3)N2C1=O | -1.93
16 | COCCCNC(=O)[C@@H]1c2ccccc2C(=O)N(C(C)C)[C@H]1c1ccc(CO)cc1 | -0.51
17 | COC(=O)C1=CC(CCCO)=CC(c2cccs2)N(Cc2cccc(OC(F)(F)F)c2)C=C1C(=O)OC (stereo not given) | -0.0441
18 | [N-]=[N+]=Nc1ccccc1C[C@]1(C(=O)NCC(O)CO)COC(c2ccc(OCCCO)cc2)=N1 (stereo not given in full) | -1.13
19 | COc1cccc(C)c1NC(=O)O[C@H]1[C@H](OC(=O)Nc2ccc3c(c2)OCO3)[C@@H](OC(=O)Nc2ccc3c(c2)OCO3)[C@@H](OC)O[C@@H]1CO | -1.67
20 | CCCCCCCCCCC(O)C1C=CC2C(=O)N(c3ccccc3)C(=O)C2N1Nc1ccc(C#N)cc1 (stereo not given) | -0.266
21 | Cc1ccc(F)cc1S(=O)(=O)N[C@@H]1CCN(Cc2ccc(Br)cc2)C1 | -2.15
22 | C=CC[C@]1(C(=O)N2CCCCC2)N=C(c2ccc(OCCCO)cc2)O[C@H]1c1ccccc1CN=[N+]=[N-] | -1.46
23 | COCC(=C=CC[C@H](O)c1ccc(CO)o1)CCO | -0.224
24 | O=C(c1ccccc1)N1C(=O)[C@]2(Cc3ccccc31)N=C(c1ccc(OCCCO)cc1)O[C@@H]2c1ccccc1 | -1.77
25 | C[N+](C)(C)CCCCCCNC(=O)[C@@H]1C[C@@H]2C(=O)N3CCC[C@H]3C(=O)N2[C@@H]1c1ccc(O)cc1 | -0.233
26 | C=CCC(OC(C)=O)[C@@H]1[C@@H](N(Cc2ccc(-c3ccccc3)cc2)C(=O)c2ccc(-c3ccccc3)cc2)c2cc(OCCCO)ccc2N1C(=O)c1ccc2ccccc2c1 (stereo not given in full) | 0.99
27 | CCOC(=O)C1=C[C@@H](C(C)(C)C)N(S(=O)(=O)c2ccc(C)cc2)[C@H]1c1cccc2ccccc12 | 0.139
28 | O=C1CS(=O)(=O)C(c2cccc([N+](=O)[O-])c2)N1c1ccccc1 (stereo not given) | 1.79
29 | COC(=O)[C@@]1(Cc2ccc(F)cc2)[C@H]2c3cc(C(=O)N4CCCC4)n(CCc4c[nH]c5ccccc45)c3C[C@H]2CN1C(=O)c1ccccc1 | 1.9
30 | COc1ccc(CCNC(=O)[C@@]2(c3ccc([N+](=O)[O-])cc3)CC(=O)N(C3CCCCC3)[C@@H]2c2ccc(CO)cc2)cc1 | 0.0392
